A short description of test [1]: AP1 Signaling Pathway (AID 357; active = well fitted curve in either direction with a large enough effect, not every such curve was filed as active;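 also: ME-180 reporter cells stimulated with EGF at its EC50 level; % is scaled to controls: 0 for no effect and ±100 for the full control effect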). The note with it: ME-180 AP-1-bla reporter, EGF-induced, beta-lactamase ratio, 5 h; at 7.69 µM (top of the series) unless noted. In a few lines:
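First, ME-180 AP-1-bla cells were cultured overnight at 37 °C in low-serum Opti-MEM. Next, titrated compounds with EC50 EGF were incubated 5 hours. Finally, CCF4 was added for 2.5 hours and the 460/530 nm ratio recorded.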

For test [2], the target named is Cytochrome P450 1A2 (Homo sapiens) (UniProt P05177). Nature of the test: p450-cyp1a2 (AID 410; calls by dose curve; also: potency is read from the fitted curve at half-maximal effect). In a few lines:
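Inhibition was calculated relative to 57 uM furafylline (full inhibition). The reaction used human CYP1A2 at 20nM with Luciferin-ME at its Km, 100uM, driven by an NADPH-regenerating system for 60 min at room temperature.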

Test [3] is described as follows: NFAT Signaling Pathway (AID 444; active = well fitted curve in either direction with a large enough effect, not every such curve was filed as active;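 also: carbachol stimulus at about its EC50 of 1 µM final; % is scaled to controls: 0 for no effect and ±100 for the full control effect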). The note with it: Jurkat NFAT-bla M1, carbachol, beta-lactamase ratio, 5 h; at 7.69 µM (top of the series) unless noted. A digest of the protocol:
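Jurkat cells with NFAT-driven β-lactamase reporter and co-expressed M1 receptor, stimulated with carbachol (final 1 uM, ~EC50), compound titration, 5 h at 37 °C. CCF4 loaded 1 h at RT; 460/530 nm ratio gave %activity and AC50.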

Test [4] in a line: Stat Signaling Pathway (AID 446; active = well fitted curve in either direction with a large enough effect, not every such curve was filed as active;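 also: ME-180 cervical cancer cells given 40 pM IL-6 alongside compound; SIE-controlled beta-lactamase reporter measured as 460/530 nm FRET emission ratio; % is scaled to controls: 0 for no effect and ±100 for the full control effect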). As to conditions: ME-180 SIE beta-lactamase reporter, IL-6 stimulated, 5 h; at 7.69 µM (top of the series) unless noted. In a few lines:
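Reporter line: ME-180 cervical carcinoma, SIE-beta-lactamase. Treatment: compound with 40 pM IL-6, 5 hrs, 37 C, in low-serum OPTI-MEM with 10 mM HEPES pH 7.3. Detection: 460/530 nm fluorescence.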

Test [5] concerns the target Glucocorticoid receptor (Homo sapiens) (UniProt P04150). Put plainly: GR-GFP Redistribution (AID 450;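 active = compounds whose dose series gives a full or clear partial fitted curve of increased nuclear translocation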; also: potency is read from the fitted curve at half-maximal effect). As to conditions: U2OS GR-GFP nuclear translocation, laser cytometry, 2 h.
The target is the same in test [6]. Put plainly: GR-EFC Redistribution (AID 451; calls by dose curve; also: potency is read from the fitted curve at half-maximal effect). The note with it: CHO-K1 GR-EFC translocation, beta-gal luminescence, 2 h. A digest of the protocol: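 CHO-K1 cells expressing nuclear EA and GR-ED fragments of b-gal; compounds titrated up to 46 uM final, 2 h at 37 C. GR nuclear translocation read as complemented b-gal luminescence after 1 h RT detection.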
In test [7] the target is 3',5'-cyclic-AMP phosphodiesterase 4B (Homo sapiens) (UniProt Q07343). Put plainly: qHTS Assay for Inhibitors of PDE-IV (AID 607; active = well fitted activation curve with a large enough effect in the main read-out, with a control signal flat, not every such curve was filed as active; also: % of control where 0% means no effect). A digest of the protocol: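 Cell-based read-out of cAMP via a modified cyclic nucleotide-gated channel and membrane potential dye (535/590 nm) in HEK293 cells expressing PDE4 endogenously. Compounds tested up to 22.9 uM final; 100 uM RO 20-1724 reference.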
Chain of 3',5'-cyclic-AMP phosphodiesterase 4B (Homo sapiens) (Q07343 whole entry, looked up): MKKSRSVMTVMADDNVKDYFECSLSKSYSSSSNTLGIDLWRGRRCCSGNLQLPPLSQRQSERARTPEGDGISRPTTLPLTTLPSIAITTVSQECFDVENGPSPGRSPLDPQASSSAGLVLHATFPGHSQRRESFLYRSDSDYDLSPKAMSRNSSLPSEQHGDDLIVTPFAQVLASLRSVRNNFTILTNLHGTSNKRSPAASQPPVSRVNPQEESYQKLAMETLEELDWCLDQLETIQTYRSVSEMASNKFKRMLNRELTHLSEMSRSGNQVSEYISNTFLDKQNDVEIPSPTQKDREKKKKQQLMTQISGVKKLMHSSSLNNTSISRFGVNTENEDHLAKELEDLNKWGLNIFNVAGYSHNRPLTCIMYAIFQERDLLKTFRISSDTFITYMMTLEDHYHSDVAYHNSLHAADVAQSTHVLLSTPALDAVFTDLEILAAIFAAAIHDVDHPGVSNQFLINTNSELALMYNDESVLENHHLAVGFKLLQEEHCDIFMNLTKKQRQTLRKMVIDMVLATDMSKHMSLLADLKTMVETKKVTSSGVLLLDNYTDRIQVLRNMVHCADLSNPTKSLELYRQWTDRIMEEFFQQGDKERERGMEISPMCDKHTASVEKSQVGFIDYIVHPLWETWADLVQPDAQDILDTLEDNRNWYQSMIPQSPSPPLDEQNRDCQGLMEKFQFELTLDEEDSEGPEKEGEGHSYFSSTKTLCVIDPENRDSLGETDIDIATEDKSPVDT

Test [8] deals with Guanine nucleotide-binding protein G(i) subunit alpha-1 (Homo sapiens) (UniProt P63096). Nature of the test: qHTS Assay for Inhibitors of RGS12 GoLoco Motif Activity (Green Fluorophore) (AID 879).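 Also: 0% = labeled peptide with Gαi1 and full inhibition = labeled peptide alone without protein; negative values mean loss of peptide binding seen as reduced polarization.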 A digest of the protocol: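 Fluorescence polarization assay: 50 nM Gαi1 with 10 nM FITC-labeled RGS12 GoLoco peptide in 10 mM Tris pH 7.5, 150 mM NaCl, 0.1 mM GDP, 0.05% NP40, 10 min at room temperature with compound.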
Chain of Guanine nucleotide-binding protein G(i) subunit alpha-1 (Homo sapiens) (P63096 whole entry, looked up): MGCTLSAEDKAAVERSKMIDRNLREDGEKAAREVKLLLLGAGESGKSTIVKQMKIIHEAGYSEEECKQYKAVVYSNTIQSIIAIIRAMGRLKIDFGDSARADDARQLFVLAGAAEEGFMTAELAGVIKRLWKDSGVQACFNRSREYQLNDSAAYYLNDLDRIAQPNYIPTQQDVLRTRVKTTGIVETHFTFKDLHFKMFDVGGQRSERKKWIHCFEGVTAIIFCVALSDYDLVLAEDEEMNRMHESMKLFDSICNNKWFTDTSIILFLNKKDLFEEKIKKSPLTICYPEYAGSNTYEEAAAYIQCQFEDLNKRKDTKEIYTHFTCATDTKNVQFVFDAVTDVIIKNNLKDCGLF
In general terms: Quantitative high-throughput screening tests each substance at several concentrations.

Test [9] deals with Cytochrome P450 2C9 (Homo sapiens) (UniProt P11712). Nature of the test: qHTS Assay for Inhibitors and Substrates of Cytochrome P450 2C9 (AID 883). Also: % is scaled to controls: 0 for no effect and ±100 for the full control effect; nearly all actives have a fitted effect of over 60% in size. In a few lines:
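Signal: luciferase luminescence reporting luciferin produced by CYP2C9. Conditions: 10nM enzyme, Luciferin-H 100uM at KM, 25mM KPO4, 37C, 60 min NADPH-driven reaction. Reference: 57uM sulphaphenazole as 100% inhibition.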

In test [10] the target is Cytochrome P450 2D6 (Homo sapiens) (UniProt P10635). Nature of the test: qHTS Assay for Inhibitors and Substrates of Cytochrome P450 2D6 (AID 891).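 Also: luciferin methyl ether substrate demethylated by CYP2D6 with NADPH regeneration; % is scaled to controls: 0 for no effect and ±100 for the full control effect; nearly all actives have a fitted effect of over 60% in size.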 A digest of the protocol: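 Human CYP2D6 (5 nM) with 30 uM Luciferin-ME EGE (at Km) in 100 mM KPO4, compound preincubated 10 min, then NADPH regeneration system for 60 min at room temperature. Luciferin read by luminescence; normalized to 1.43 uM quinidine.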
Chain of Cytochrome P450 2D6 (Homo sapiens) (P10635 whole entry, looked up): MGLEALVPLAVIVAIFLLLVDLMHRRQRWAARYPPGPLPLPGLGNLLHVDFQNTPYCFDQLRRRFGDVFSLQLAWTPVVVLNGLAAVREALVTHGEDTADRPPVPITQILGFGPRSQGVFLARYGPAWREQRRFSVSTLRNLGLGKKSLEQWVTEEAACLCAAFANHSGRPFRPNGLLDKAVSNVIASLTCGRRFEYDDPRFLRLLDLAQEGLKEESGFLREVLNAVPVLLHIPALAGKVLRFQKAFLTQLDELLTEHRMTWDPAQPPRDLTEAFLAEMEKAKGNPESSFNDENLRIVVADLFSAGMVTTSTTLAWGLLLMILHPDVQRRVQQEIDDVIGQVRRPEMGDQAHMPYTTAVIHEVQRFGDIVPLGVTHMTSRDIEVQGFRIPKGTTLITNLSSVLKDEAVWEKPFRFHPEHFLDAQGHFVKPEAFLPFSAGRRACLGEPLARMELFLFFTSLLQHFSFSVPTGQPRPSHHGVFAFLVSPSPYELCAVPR

Test [11] addresses Cytochrome P450 2C19 (Homo sapiens) (UniProt P33261). Nature of the test: qHTS Assay for Inhibitors and Substrates of Cytochrome P450 2C19 (AID 899). Also: % is scaled to controls: 0 for no effect and ±100 for the full control effect; nearly all actives have a fitted effect of over 60% in size. A digest of the protocol:
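Signal comes from luciferase acting on luciferin released by CYP2C19-mediated hydroxylation of Luciferin-H EGE, 10uM (KM). Assay mix: 5nM enzyme, 50mM KPO4; 60 min at 37C with NADPH regeneration. Data normalized against 57uM ketoconazole.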

The nature of test [12]: qHTS Assay for Identification of Small Molecule Agonists for Thrombopoietin (TPO) Signaling Pathway (AID 917). Also: % is scaled to controls: 0 for no effect and ±100 for the full control effect. In a few lines: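 We measured Glycoprotein IIb promoter–luciferase output in IL-3-starved Ba/F3 murine cells expressing the human TPO receptor after 24 hrs at 37 C with compounds and 26 pM TPO.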
The target in test [13] is Muscarinic acetylcholine receptor M1 (Rattus norvegicus) (UniProt P08482). Put plainly: qHTS Assay for Antagonists of Acetylcholine Muscarinic M1 Receptor: Measurement of IP-One Response (AID 944). Also: nearly all actives have a fitted effect of over 75% in size. In a few lines: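 Steps: plate transfected CHO-M1 cells overnight; add test compound, 10 min; add carbachol (200 nM, EC80) in stimulation buffer with LiCl; incubate 30 min; add labelled IP1 tracer and anti-IP1 antibody in lysis buffer; read HTRF after 10 min.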
Chain of Muscarinic acetylcholine receptor M1 (Rattus norvegicus) (P08482 whole entry, looked up): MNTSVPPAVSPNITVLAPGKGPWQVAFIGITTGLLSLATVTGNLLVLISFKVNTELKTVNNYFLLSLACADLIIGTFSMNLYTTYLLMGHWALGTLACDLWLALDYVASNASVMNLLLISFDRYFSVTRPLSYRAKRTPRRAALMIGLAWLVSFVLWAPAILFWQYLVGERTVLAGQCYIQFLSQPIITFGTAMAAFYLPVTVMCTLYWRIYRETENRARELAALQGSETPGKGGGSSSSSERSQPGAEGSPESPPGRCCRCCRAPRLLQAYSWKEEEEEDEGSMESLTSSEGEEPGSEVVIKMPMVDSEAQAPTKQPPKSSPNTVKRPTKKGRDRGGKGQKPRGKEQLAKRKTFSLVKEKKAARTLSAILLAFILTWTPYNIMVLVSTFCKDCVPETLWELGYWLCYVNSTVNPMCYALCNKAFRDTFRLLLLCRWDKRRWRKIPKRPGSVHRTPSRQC

The target in test [14] is Pyruvate kinase (Leishmania mexicana) (UniProt Q27686). Nature of the test: qHTS Validation Assay for Inhibitors of Leishmania Mexicana Pyruvate Kinase (AID 945).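 Also: 0% = DMSO only neutral control wells.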 A digest of the protocol:
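Mutant LmPYK (E451W), 0.2 nM, plus 0.5 mM PEP and 0.1 mM ADP in 50 mM imidazole pH 7.2 containing 0.01% Tween 20 and 0.05% BSA. Incubated 1 h at room temperature; luminescence via PKLight, normalized to DMSO.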

Test [15] has as its target Pyruvate kinase PKM (Homo sapiens) (UniProt P14618). Put plainly: qHTS Assay for Activators of Human Muscle Pyruvate Kinase (AID 954; active = well fitted curve in the direction sought with a large enough effect, not every such curve was filed as active;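 also: 0% = uninhibited enzyme and -100% = no enzyme or full thiadiazolimine inhibition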). A digest of the protocol:
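Human PKM2 activity is measured as ATP generation, detected by luciferase-coupled luminescence. The enzyme (0.1 nM) acts on 0.5 mM PEP and 0.1 mM ADP for 1 h at ambient temperature; data are normalized to uninhibited and full-inhibition wells.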

Test [16] deals with Alpha-galactosidase A (Homo sapiens) (UniProt P06280). Put plainly: Counterscreen for Glucocerebrosidase Inhibitors: qHTS Assay for Human alpha-Galactosidase at pH 4.5 (AID 992). Also: 0% is about no effect. A digest of the protocol: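 Quantitative HTS: compounds tested from 0.7 nM up to 77 uM against 2 nM enzyme with 80 uM 4-MU alpha-D-galactopyranoside. The 20 min room-temperature reaction is stopped with 1M NaOH/1M glycine, pH 10.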
Chain of Alpha-galactosidase A (Homo sapiens) (P06280 whole entry, looked up): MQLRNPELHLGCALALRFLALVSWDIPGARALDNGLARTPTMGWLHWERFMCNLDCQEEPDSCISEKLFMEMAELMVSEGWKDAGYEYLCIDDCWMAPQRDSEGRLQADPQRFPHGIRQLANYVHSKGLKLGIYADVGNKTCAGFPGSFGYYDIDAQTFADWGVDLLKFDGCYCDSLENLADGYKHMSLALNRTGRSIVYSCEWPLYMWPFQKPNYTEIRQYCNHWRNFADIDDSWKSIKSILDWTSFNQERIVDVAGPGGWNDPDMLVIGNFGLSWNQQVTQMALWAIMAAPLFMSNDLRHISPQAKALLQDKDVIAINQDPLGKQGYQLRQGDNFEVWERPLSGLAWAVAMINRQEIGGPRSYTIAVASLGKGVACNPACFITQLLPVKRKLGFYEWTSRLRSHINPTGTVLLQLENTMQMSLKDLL
Background: The purpose of a counterscreen is to sort out artefacts and off-target activity.

For test [17], the target named is alpha-glucosidase (Oryza sativa, rice) (UniProt Q653V4). Nature of the test: Counterscreen for Glucocerebrosidase Inhibitors: qHTS Assay for Rice alpha-Glucosidase at pH 5.0 (AID 997).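 Also: 0% = full activity with enzyme and -100% = basal without enzyme.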 A digest of the protocol:
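Rice alpha-glucosidase (4 nM final) with 400 uM 4-methylumbelliferyl-alpha-D-glucopyranoside in citrate buffer pH 5.0, 20 min at room temperature, stopped at pH 10; fluorescence 365/440 nm, compounds 0.7 nM–77 uM, AC50 from Hill fits.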

Test [18] is described as follows: qHTS Assay for Identification of Small Molecule Antagonists for NFkB Signaling Pathway (AID 895; active = well fitted inhibition curve with a large enough effect in the signal ratio, with a control signal flat, not every such curve was filed as active; the % refers to the signal ratio; also: % is scaled to controls: 0 for no effect and ±100 for the full control effect). In a few lines:
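ME-180 NFkB-bla cells (beta-lactamase under NFkB response element), plated overnight, treated with compound then 10 pM TNF alpha (about EC50) for 5 hrs at 37 C. LiveBLAzer FRET read at 460/530 nm emission, 405 nm excitation.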

Test [19] has as its target Mitogen-activated protein kinase 10 (Mus musculus) (UniProt Q61831). Put plainly: JNK3 AlphaScreen Assay (AID 530; active = well fitted curve in either direction with a large enough effect, not every such curve was filed as active). A digest of the protocol: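 qHTS format: compounds tested as titrations against IL-1beta/TNF-alpha-activated HepG2 lysate JNK3 with biotin-GST-cJun substrate and 10 uM ATP at room temperature. Loss of anti-phospho-cJun AlphaScreen signal indicates inhibition.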
On the technique in general: Bead proximity is the source of the signal in Alpha formats.

Test [20] deals with Cytochrome P450 3A4 (Homo sapiens) (UniProt P08684). Nature of the test: qHTS Assay for Activators of Cytochrome P450 3A4 (AID 885). Also: nearly all actives have a fitted effect of over 65% in size. In a few lines:
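Signal was normalized against complete inhibition by 57 uM ketoconazole. The reaction used 20nM CYP3A4 with 25uM Luciferin-PPXE, 10-min compound preincubation and a 60-min NADPH-supported step at RT.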

The structures appear in SMILES notation. “And” between values parts separate entries of the source, which are not always exact repeats. Equal values may be shown once. Values without a mark were called inactive. Results filed as inconclusive are left out. The source made the active and inactive calls. Unless noted, calls follow the shape of the dose curve; as a rule, active = well fitted curve in the direction sought with a large enough effect; inconclusive = small, poorly fitted or top-dose-only effect, or another doubt; inactive = no such curve, though single readings can be large; an effect the other way counts as inactive or inconclusive.

Chain of Pyruvate kinase PKM (Homo sapiens) (P14618 whole entry, looked up): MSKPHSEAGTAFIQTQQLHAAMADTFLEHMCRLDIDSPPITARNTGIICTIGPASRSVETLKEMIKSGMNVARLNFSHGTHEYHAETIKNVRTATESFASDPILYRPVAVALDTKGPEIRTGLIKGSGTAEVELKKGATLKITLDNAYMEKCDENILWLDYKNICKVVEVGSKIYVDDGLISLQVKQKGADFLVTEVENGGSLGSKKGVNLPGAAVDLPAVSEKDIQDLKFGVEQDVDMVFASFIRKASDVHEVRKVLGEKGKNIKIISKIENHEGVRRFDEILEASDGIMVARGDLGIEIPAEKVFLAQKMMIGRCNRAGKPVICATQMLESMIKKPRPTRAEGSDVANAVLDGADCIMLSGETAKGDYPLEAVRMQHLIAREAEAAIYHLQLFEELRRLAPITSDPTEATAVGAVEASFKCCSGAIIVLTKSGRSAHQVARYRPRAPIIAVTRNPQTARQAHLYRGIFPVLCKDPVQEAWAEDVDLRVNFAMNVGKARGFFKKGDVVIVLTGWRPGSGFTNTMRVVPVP
Chain of Cytochrome P450 1A2 (Homo sapiens) (P05177 whole entry, looked up): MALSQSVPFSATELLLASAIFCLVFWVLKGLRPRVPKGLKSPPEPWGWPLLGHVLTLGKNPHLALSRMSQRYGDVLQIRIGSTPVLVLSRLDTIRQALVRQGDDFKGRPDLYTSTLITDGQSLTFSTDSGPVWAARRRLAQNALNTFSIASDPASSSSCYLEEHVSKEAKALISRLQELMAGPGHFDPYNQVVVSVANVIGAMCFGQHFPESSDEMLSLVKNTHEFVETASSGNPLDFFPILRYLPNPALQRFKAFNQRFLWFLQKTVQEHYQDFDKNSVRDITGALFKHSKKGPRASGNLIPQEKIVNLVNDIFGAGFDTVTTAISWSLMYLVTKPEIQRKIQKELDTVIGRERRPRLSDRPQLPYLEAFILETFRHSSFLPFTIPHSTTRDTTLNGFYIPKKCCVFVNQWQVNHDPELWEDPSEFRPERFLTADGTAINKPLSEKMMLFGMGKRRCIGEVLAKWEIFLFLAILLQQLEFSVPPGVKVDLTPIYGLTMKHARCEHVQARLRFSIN
Chain of Pyruvate kinase (Leishmania mexicana) (Q27686 2-499 E452W): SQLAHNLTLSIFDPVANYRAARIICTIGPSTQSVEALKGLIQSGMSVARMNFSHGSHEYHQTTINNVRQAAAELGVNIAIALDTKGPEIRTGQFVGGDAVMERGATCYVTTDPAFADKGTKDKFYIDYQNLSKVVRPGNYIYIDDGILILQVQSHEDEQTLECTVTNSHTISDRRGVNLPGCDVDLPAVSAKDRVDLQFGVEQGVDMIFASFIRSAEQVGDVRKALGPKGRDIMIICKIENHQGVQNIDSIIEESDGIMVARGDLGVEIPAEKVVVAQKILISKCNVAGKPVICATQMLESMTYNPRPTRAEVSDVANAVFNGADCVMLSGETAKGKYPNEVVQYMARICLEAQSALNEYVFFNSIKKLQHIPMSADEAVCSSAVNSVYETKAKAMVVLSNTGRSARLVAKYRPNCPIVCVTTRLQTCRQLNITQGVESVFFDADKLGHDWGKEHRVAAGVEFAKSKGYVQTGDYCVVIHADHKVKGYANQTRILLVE
Chain of Glucocorticoid receptor (Homo sapiens) (P04150 whole entry, looked up, the tested form may be a part): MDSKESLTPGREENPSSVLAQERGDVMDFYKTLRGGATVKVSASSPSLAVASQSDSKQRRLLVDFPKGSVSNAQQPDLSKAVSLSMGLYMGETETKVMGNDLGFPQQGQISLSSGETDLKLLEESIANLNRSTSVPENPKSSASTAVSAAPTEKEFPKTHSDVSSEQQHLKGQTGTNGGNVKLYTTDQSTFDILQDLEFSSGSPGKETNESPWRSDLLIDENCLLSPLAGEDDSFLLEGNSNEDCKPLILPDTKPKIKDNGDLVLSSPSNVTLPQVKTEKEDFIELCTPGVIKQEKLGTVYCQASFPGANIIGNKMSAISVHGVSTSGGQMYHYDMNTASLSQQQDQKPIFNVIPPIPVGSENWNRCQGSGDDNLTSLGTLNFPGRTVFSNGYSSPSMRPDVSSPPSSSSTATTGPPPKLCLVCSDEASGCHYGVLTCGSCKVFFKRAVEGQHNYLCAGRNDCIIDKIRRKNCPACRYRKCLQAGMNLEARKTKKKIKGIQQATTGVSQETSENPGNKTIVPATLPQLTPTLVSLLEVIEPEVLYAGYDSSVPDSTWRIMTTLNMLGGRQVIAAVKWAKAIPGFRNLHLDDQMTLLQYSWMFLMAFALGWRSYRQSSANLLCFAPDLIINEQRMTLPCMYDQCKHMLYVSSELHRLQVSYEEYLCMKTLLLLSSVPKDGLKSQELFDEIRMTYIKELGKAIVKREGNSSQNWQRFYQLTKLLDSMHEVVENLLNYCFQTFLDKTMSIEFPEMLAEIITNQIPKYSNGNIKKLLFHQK

For `O=C(O)[C@H]1C[C@H](C(=O)O)N1`, the activity change, negative = inhibition is -0.354% [at 38 µM] and 2.92% [at 38 µM] in test [1]; 3.19% [at 38 µM] and 0.467% [at 38 µM] in [3]. In addition, the Potency result in test [2], in test [7], in [9], in test [10], in test [11] and in [13] was “inactive” in each case. The Potency result in test [17] is “inactive”. Moreover, the activity, negative = inhibition in test [4] is -10.2% [at 38 µM]. The Potency in test [5] and in [6] was above 46 µM each time. The molecule was classed as inactive in [8], in test [12], in test [14], in test [15] and in test [16].
For the molecule `COc1cc([C@H](O)C(=O)O)ccc1O`, the activity change, negative = inhibition in [1] was 5.25% [at 38 µM]; in [3], -1.26% [at 38 µM]. Further, the Potency entry in test [2], in test [7], in test [13] and in [17] was “inactive” each time. In addition, in test [4], the activity, negative = inhibition is 4.86% [at 38 µM]. Also, the Potency in [5] and in test [6] was above 46 µM each time. For the same molecule, the call in test [8], in test [12], in test [14], in test [15] and in [16] was inactive.
For the molecule `CC(C)(C)c1onc(OCP(=O)(O)O)c1C[C@@H](N)C(=O)O`, the activity change, negative = inhibition in [1] was -0.711% [at 38 µM]; in [3], 8.86% [at 38 µM]. Besides, the Potency entry in [2], in test [7], in [18], in test [13] and in [17] was “inactive” each time. In addition, the activity, negative = inhibition in test [4] was -10.4% [at 38 µM]. Also, the Potency in test [5] and in [6] was above 46 µM in each case. In addition, the outcome in test [8], in test [12], in [14], in test [15] and in test [16] was inactive.
With `CC(C)[C@H]1C(=O)C(C(N)=O)=C(O)[C@]2(O)C(=O)C3=C(O)c4c(O)ccc(N(C)C)c4C[C@H]3C[C@@H]12`, the values for the activity change, negative = inhibition in test [1] and in [3] were 0.478% [at 38 µM] and 8.64% [at 38 µM], respectively. In addition, the Potency entry in [2], in [7], in test [18], in test [13] and in [17] was “inactive” each time. For the same molecule, the activity, negative = inhibition in [4] was 1.38% [at 38 µM]. Moreover, the Potency in test [5] and in test [6] was above 46 µM each time. The molecule was called inactive in test [8], in [14], in test [15] and in test [16].
With `COc1ncc2nc(-c3cc(F)cc(F)c3)c(=O)n(C3CC3)c2n1`, the activity change, negative = inhibition was 5.87% in test [1] and -2% in test [3]. For the same molecule, the Potency is 1.58 µM (active) in [2], above 9.22 µM in [5] and above 46 µM in [6]. The activity, negative = inhibition in test [4] is -19.2%. Moreover, the Potency entry in test [19], in [7] and in test [20] was “inactive” in each case.
In the case of `C[C@@H]1C(=O)N(C)C(=O)c2nc[nH]c21`, the activity change, negative = inhibition in test [1] is -6.31% [at 38 µM]; in test [3], -19.2% [at 38 µM]. Besides, the Potency entry in test [2], in [7], in test [18] and in test [17] was “inactive” each time. The activity, negative = inhibition in [4] was 15% [at 38 µM]. For the same molecule, the Potency in [5] and in [6] was above 46 µM in each case. The result in test [8], in test [12], in [14], in test [15] and in test [16] was inactive.

For the origin of these results see PubChem BioAssay (NCATS).
